Experimental data as given in PubChem BioAssay (NCI).
Compounds without any hit were thinned out: in the full panel of roughly 83,000, 20% have a hit.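 Compound tested at a single concentration for 48 hours in 96-well plates; a percent growth value below 10 was scored as active.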 Active and inactive are the calls of the source.

System: HL-60(TB) leukemia
Experiment: NCI-60 one-dose screen, 48 h (100 = growth as untreated, 0 = no growth, -100 = all killed)
Conditions: 10 µM unless noted

Row | SMILES | growth
1 | CN(C)CCCN1c2ccccc2CCc2ccccc21 | 91.4% (inactive)
2 | COc1cc(C(=O)c2c(N)ncn2-c2ccccc2)cc(OC)c1OC | 77.5% (inactive)
3 | CC[C@]12C=CCN3CC[C@@]4(c5ccc(OC)cc5N(C)[C@H]4[C@@](O)(C(=O)OC)[C@@H]1OC(=O)CCCN1CCOCC1)[C@@H]32 | 97.5% (inactive)
4 | O=C(O)[C@@H]1[C@H]2C[C@H]3c4[nH]c5ccccc5c4CCN3C[C@@H]2CC[C@@H]1O | 128% (inactive)
5 | CCOC(=O)c1c(C)nc2c(c1N)C(=O)C(=O)N2Cc1ccc(OC)cc1 | 46.6% (inactive)
6 | CN(C(=S)S(=O)(=O)C12CC3CC(CC(C3)C1)C2)c1ccccc1 | 11.5% (inactive)
